Test results published in PubChem BioAssay (Tox21).
Records with an inconclusive call do not appear. Where a call stands in place of a potency, no number is given. The source made the active and inactive calls. Unless noted, calls follow the shape of the dose curve; as a rule, active = well fitted curve in the direction sought with a large enough effect in the repeat runs; inconclusive = weak or mixed curves; inactive = no such curve, though single readings can be large; an effect the other way counts as inactive or inconclusive.

How the values were obtained:
[1] = qHTS assay to test for compound auto fluorescence at 535 nm (green) in HEK293 cells (AID 720680)
[2] = qHTS assay to test for compound auto fluorescence at 460 nm (blue) in HEK293 cell free culture (AID 720681)
Procedure, shortened: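 Test compounds were pinned into cell-free culture medium (DMEM with 10% FBS) and fluorescence was read directly at Ex/Em 405/460 nm. Signals were expressed as fluorescence equivalents of triamterene, with DMSO vehicle as control.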

[3] = qHTS assay to test for compound auto fluorescence at 535 nm (green) in HEK293 cell free culture (AID 720682)
Procedure, shortened: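 Each library compound, or DMSO control, is added by pintool to medium alone, comprising DMEM and 10% FBS. Emission at 535 nm following 485 nm excitation is quantified against fluorescein.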

[4] = qHTS assay to test for compound auto fluorescence at 590 nm (red) in HEK293 cell free culture (AID 720683)
Procedure, shortened: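 Tox21 10K library compounds were pinned into cell-free DMEM with 10% FBS and fluorescence was read at excitation 540 nm. Activity is expressed as Rose Bengal sodium equivalency.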

[5] = qHTS assay to test for compound auto fluorescence at 590 nm (red) in HepG2 cell free culture (AID 720684)
Procedure, shortened: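 Red fluorescence (540 nm excitation, 590 nm emission) was measured after compound transfer into cell-free MEM supplemented with 10% FBS. Values are equivalencies against Rose Bengal sodium.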

[6] = qHTS assay to test for compound auto fluorescence at 460 nm (blue) in HepG2 cell free culture (AID 720685)
Procedure, shortened: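 Compound (23 nL) or DMSO pinned into cell-free MEM with 10% FBS; blue fluorescence read at 405/460 nm excitation/emission, expressed as auto-fluorescence equivalency to triamterene.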

[7] = qHTS assay to test for compound auto fluorescence at 535 nm (green) in HepG2 cell free culture (AID 720686)
[8] = qHTS assay to test for compound auto fluorescence at 460 nm (blue) in HepG2 cells (AID 720687)
Procedure, shortened: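 Cells (2,000/well in MEM with 10% FBS) attached overnight at 37 C, then were exposed to compound or DMSO for 1 hr at 37 C, 5% CO2. Fluorescence read at Ex/Em 405/460 nm, expressed as triamterene-equivalent signal.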

[9] = target: Glucocorticoid receptor (Homo sapiens) (UniProt P04150); experiment: qHTS assay to identify small molecule agonists of the glucocorticoid receptor (GR) signaling pathway (AID 720691; active = well fitted activation curve with a large enough effect in the signal ratio in the repeat runs, not every such curve was filed as active; the % refers to the signal ratio); settings: GR-bla HeLa, beta-lactamase reporter ratio, 18 h; activation: at 62.4 µM (top of the series)
Glucocorticoid receptor (Homo sapiens), sequence (P04150 whole entry, looked up): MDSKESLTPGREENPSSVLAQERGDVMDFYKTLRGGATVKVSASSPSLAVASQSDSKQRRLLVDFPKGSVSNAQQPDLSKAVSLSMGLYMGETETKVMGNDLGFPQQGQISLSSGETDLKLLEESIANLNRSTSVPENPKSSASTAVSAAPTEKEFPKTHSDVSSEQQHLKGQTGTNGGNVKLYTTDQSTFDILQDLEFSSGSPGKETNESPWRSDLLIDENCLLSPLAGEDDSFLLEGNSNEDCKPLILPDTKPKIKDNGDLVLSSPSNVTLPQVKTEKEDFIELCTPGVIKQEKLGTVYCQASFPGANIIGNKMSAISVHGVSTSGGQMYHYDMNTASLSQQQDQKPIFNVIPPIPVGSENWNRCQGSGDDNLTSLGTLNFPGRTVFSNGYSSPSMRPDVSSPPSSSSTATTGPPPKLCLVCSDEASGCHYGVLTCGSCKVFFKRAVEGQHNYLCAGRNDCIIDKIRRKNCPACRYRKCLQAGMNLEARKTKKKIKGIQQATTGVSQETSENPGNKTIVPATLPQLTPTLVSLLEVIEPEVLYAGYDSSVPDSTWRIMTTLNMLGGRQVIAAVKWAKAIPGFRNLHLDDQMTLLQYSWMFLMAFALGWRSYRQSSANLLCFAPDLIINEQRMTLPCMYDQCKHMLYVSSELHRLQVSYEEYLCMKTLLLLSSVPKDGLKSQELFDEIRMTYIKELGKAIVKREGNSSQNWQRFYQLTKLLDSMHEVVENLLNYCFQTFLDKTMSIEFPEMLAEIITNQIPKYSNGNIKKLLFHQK
Procedure, shortened: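 Reporter read-out: fluorescence intensity following 2 h room-temperature LiveBLAzer B/G FRET substrate loading. Prior step: GR-bla HeLa cells held 4 h, then treated 18 h at 37 C.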

[10] = target: Glucocorticoid receptor (Homo sapiens) (UniProt P04150); experiment: qHTS assay to identify small molecule antagonists of the glucocorticoid receptor (GR) signaling pathway (AID 720692; active = well fitted inhibition curve with a large enough effect in the signal ratio in the repeat runs, not every such curve was filed as active; the % refers to the signal ratio; also: potency is read from the fitted curve at half-maximal effect)
Procedure, shortened: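 Dexamethasone (5 nM final) stimulated a stably integrated GRE-beta-lactamase reporter in HeLa cells during 18 h co-incubation with compounds; signal was quantified as fluorescence intensity of B/G FRET substrate after 2 h.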

[11] = qHTS assay to identify small molecule antagonists of the glucocorticoid receptor (GR) signaling pathway - cell viability counter screen (AID 720693); also: nearly all actives have a fitted effect of over 55% in size
[12] = qHTS assay for identifying genotoxic compounds that show differential cytotoxicity against isogenic chicken DT40 cell lines with known DNA damage response pathways - wild type cell line (AID 743012); also: nearly all actives have a fitted effect of over 60% in size; also: potency is read from the fitted curve at half-maximal effect
Procedure, shortened: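 Using parental DT40 (300 cells/well), compounds delivered in DMSO incubate 40 h at 37 C/5% CO2. CellTiter-Glo reagent then stands 30 min at room temperature, and luminescence gives cell viability.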

[13] = qHTS assay to identify small molecule antagonists of the androgen receptor (AR) signaling pathway - cell viability counter screen (AID 743033; also: nearly all actives have a fitted effect of over 45% in size)
[14] = target: Androgen receptor (Homo sapiens) (UniProt P10275); experiment: qHTS assay to identify small molecule antagonists of the androgen receptor (AR) signaling pathway (AID 743035; active = well fitted inhibition curve with a large enough effect in the signal ratio in the repeat runs, not every such curve was filed as active; the % refers to the signal ratio)
Androgen receptor (Homo sapiens), sequence (P10275 whole entry, looked up): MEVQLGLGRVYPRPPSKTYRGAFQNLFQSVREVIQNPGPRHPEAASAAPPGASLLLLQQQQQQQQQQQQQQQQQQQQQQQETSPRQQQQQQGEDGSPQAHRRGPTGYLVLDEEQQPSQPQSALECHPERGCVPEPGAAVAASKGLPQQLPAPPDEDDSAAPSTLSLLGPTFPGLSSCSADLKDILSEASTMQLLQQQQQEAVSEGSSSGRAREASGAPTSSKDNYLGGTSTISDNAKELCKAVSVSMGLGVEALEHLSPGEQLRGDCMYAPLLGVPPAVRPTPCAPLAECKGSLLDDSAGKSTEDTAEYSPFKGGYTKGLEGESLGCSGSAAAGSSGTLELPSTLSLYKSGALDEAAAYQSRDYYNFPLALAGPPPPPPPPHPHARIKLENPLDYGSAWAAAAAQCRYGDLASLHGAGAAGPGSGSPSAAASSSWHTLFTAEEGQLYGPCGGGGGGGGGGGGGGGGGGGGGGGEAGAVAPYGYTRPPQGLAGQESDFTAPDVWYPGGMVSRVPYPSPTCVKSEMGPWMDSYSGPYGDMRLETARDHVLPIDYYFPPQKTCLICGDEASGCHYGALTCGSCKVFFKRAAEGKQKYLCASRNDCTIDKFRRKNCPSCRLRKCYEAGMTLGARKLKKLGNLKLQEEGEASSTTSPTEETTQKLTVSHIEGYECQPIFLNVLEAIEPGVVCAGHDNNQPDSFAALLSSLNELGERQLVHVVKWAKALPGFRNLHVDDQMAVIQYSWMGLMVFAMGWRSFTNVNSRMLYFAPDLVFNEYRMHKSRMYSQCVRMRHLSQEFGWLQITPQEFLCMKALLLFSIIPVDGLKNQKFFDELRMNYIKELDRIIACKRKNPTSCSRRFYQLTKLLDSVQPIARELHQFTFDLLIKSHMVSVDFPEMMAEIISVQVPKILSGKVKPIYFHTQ
Procedure, shortened: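 Using qHTS, AR-UAS-bla GripTite HEK293 cells received compound, then R1881, and were cultured 16 h at 37C/5% CO2 before a 2 h room-temperature LiveBLAzer B/G FRET substrate step and fluorescence measurement.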

[15] = qHTS assay to identify small molecule antagonists of the androgen receptor (AR) signaling pathway using the MDA cell line - cell viability counter screen (AID 743041; also: nearly all actives have a fitted effect of over 45% in size)
Procedure, shortened: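 MDA-kb2 AR-luc human breast carcinoma cells (MMTV-luciferase, AR/GR responsive) were treated with compounds plus R1881 agonist for 16 h at 37 °C. Viability was read as CellTiter-Fluor fluorescence in the same wells as the reporter assay.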

[16] = target: Androgen receptor (Homo sapiens) (UniProt P10275); experiment: qHTS assay to identify small molecule antagonists of the androgen receptor (AR) signaling pathway using the MDA cell line (AID 743042; also: nearly all actives have a fitted effect of over 55% in size)
Procedure, shortened: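 MDA-kb2 cells (human breast carcinoma, stably carrying an MMTV-luciferase reporter responsive to AR and GR) were plated at 3,000 cells/well and preincubated 5 hr at 37C, then given compound plus R1881 agonist for 16 h. ONE-Glo luminescence was read.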

[17] = qHTS assay for identifying genotoxic compounds that show differential cytotoxicity against isogenic chicken DT40 cell lines with known DNA damage response pathways - Rad54/Ku70 mutant cell line (AID 743015); also: nearly all actives have a fitted effect of over 60% in size; also: potency is read from the fitted curve at half-maximal effect
[18] = qHTS assay for identifying genotoxic compounds that show differential cytotoxicity against isogenic chicken DT40 cell lines with known DNA damage response pathways - Rev3 mutant cell line (AID 743014); also: nearly all actives have a fitted effect of over 55% in size; also: potency is read from the fitted curve at half-maximal effect

Row | Compound | Potency [1] | Potency [2] | Potency [3] | Potency [4] | Potency [5] | outcome [6] | Potency [7] | outcome [8] | Potency [9] | Potency [10] | Potency [11] | Potency [12] | Potency [13] | Potency [14] | Potency [15] | Potency [16] | Potency [17] | Potency [18]
1 | CCC(c1ccccc1)c1noc(CCN(CC)CC)n1 (stereo not given) | inactive | inactive | inactive | inactive | inactive | inactive | inactive | inactive | inactive | inactive | inactive | 23.7 µM (active) | inactive | inactive | inactive | inactive |  | 
2 | C#C[C@]1(O)CC[C@H]2[C@@H]3CCC4=CC(=O)CC[C@@H]4[C@H]3C(=C)C[C@@]21CC | inactive | inactive | inactive | inactive | inactive | inactive | inactive | inactive | inactive | 0.379 µM (active) | inactive | 29.8 µM (active) | inactive |  | inactive |  |  | 
3 | CCCCC(=O)O[C@H]1CC[C@H]2[C@@H]3CCc4cc(O)ccc4[C@H]3CC[C@]12C | inactive | inactive | inactive | inactive | inactive | inactive | inactive | inactive | inactive | 9.52 µM (active) | inactive | 18.8 µM (active) |  |  | inactive |  | 16.8 µM (active) | 
4 | OC[C@@H](O)C(O)[C@H](O)CO | inactive | inactive | inactive | inactive | inactive | inactive | inactive | inactive | inactive | inactive | inactive | inactive |  |  | inactive |  | inactive | inactive
5 | Nc1ncnc2c1ncn2CCOCP(=O)(O)O | inactive | inactive | inactive | inactive | inactive | inactive | inactive | inactive | inactive | inactive | inactive | inactive | inactive |  | inactive |  | inactive | inactive
6 | CN1CCN(CCCN2c3ccccc3Sc3ccccc32)CC1 | inactive | inactive | inactive | inactive | inactive | inactive | inactive | inactive | inactive | inactive | inactive | 9.44 µM (active) |  |  | inactive |  | 13.3 µM (active) | 11.9 µM (active)
7 | Cc1nc(NS(=O)(=O)c2ccc(N)cc2)nc(C)c1Br | inactive | inactive | inactive | inactive | inactive | inactive | inactive | inactive | inactive | inactive | inactive | inactive | inactive |  | inactive |  | inactive | 
8 | CCCCC(=O)N(Cc1ccc(-c2ccccc2-c2nn[nH]n2)cc1)[C@@H](C(=O)O)C(C)C | inactive | inactive | inactive | inactive | inactive | inactive | inactive | inactive | inactive | inactive | inactive | inactive | inactive |  | inactive |  | inactive | 
9 | NCc1ccccc1CC(=O)N[C@@H]1C(=O)N2C(C(=O)O)=C(CSc3nnnn3CC(=O)O)CS[C@H]12 | inactive | inactive | inactive | inactive | inactive | inactive | inactive | inactive | inactive | inactive | inactive | inactive |  |  | inactive |  | inactive | inactive
10 | CC(=O)N(CC(C)C(=O)O)c1c(I)cc(I)c(N)c1I (stereo not given) | inactive | inactive | inactive | inactive | inactive | inactive | inactive | inactive | inactive | inactive | inactive | inactive | inactive |  | inactive |  | inactive | 
11 | CC#CCC(C)[C@H](O)/C=C/[C@@H]1[C@H]2C/C(=C/CCCC(=O)O)C[C@H]2C[C@H]1O (stereo not given in full) | inactive | inactive | inactive | inactive | inactive | inactive | inactive | inactive | inactive | inactive | inactive |  | inactive |  | inactive |  | inactive | inactive
12 | COc1ccc(-c2noc(CC(=O)O)c2-c2ccc(OC)cc2)cc1 | inactive | inactive | inactive | inactive | inactive | inactive | inactive | inactive | inactive | inactive | inactive |  | inactive |  | inactive | inactive | inactive | 
13 | CCCCCCCCCCCCCCCCCC[N+](C)(C)CCC[Si](OC)(OC)OC | inactive | inactive | inactive | inactive | inactive | inactive | inactive | inactive | inactive | inactive | inactive |  | inactive |  | inactive |  | 10.6 µM (active) | 18.8 µM (active)
